Mtb MenB inh – Mtb MenB enzyme inhibition; P9WNP5; MenB enzyme assay, absorbance read-out; inhibition, % (test concentration not listed); hit rate 0.43% among 100,000; in the data active = inhibition above about 21%, passing the limit was not always enough
Polio RdRp inh – inhibitors of poliovirus RNA polymerase binding and polymerization. P03300. poliovirus polymerase elongation, fluorescence polarization; hits give low values. % elongation, % (compound at 16.7 µg/mL). hit rate 0.66% among 150,000. AID 588519; in the data active = % elongation below about 90%
MbtI inh – blocks the Mycobacterium tuberculosis siderophore enzyme MbtI; purified MbtI enzyme, fluorescence intensity read-out; inhibition, % (concentration not given with the values); hit rate 0.89% among 100,000; AID 493033; in the data active = inhibition mostly above about 56%, no sharp cut-off; inactive = mostly below about 77%
Target sequence (P9WFX0 whole entry, looked up): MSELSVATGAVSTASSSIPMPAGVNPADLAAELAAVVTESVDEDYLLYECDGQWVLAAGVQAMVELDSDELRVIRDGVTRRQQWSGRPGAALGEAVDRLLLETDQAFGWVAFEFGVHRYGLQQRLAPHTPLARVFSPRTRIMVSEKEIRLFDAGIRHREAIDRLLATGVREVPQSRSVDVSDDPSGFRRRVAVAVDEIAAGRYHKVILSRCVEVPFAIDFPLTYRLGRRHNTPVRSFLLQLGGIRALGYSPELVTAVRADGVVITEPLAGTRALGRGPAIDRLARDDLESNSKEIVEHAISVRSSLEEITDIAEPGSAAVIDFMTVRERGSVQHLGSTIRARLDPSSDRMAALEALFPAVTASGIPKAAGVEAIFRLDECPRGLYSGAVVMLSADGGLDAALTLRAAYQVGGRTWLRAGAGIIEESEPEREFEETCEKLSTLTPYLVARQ
AID504770 – E. coli YBA685 growth inhibition, screen for V. cholerae RctB inhibitors; E. coli YBA685 rctB-dependent plasmid, OD600 growth, 3 h; hits give low values; z-score (concentration not given with the values); hit rate 0.27% among 130,000; AID 504770; in the data active = z-score below about -2, passing the limit was not always enough
Active calls of the source: *. Hits are enriched below; roughly 1.5% of the tested compounds scored in any of these assays.

`Cc1ccc(NC(=O)CN2C(=O)C(c3ccc(C(C)(C)C)cc3)=NC2(C)C)cc1` gave Polio RdRp inh 32*.
O=C(NC(Cc1ccccc1)C(=O)OCc1ccccc1)c1cccs1 (centres undefined) was read as Polio RdRp inh 104, MbtI inh -5 and AID504770 -0.2.
O=C(COC(=O)c1ccco1)NCC1CCCO1 (centres undefined) was read as Mtb MenB inh 35*, Polio RdRp inh 99, MbtI inh -3 and AID504770 0.
COc1cccc(C(=O)Nc2cc(F)cc(F)c2)c1 was read as Mtb MenB inh -3, Polio RdRp inh 101, MbtI inh -17 and AID504770 -1.1.
Screening CCOc1ccc(CO)cc1OCC returned Mtb MenB inh -3, Polio RdRp inh 102, MbtI inh -9 and AID504770 -0.1.
`NC(=S)Cc1nc2n(n1)Cc1ccccc1-2` gave Mtb MenB inh -16, Polio RdRp inh 83*, MbtI inh 77* and AID504770 1.8.
For CCOc1ccc(-n2c(SCC(=O)NC3CCCC3)nnc2-c2ccoc2C)cc1 the results were Mtb MenB inh 36*, Polio RdRp inh 100, MbtI inh -4 and AID504770 -0.1.
For O=C(CC12CC3CC(CC(C3)C1)C2)NCC(=O)N1CCCC1 the results were Mtb MenB inh -16, Polio RdRp inh 86*, MbtI inh -14 and AID504770 -1.2.
`N#Cc1c(F)cccc1N(Cc1cccnc1)C(=S)Nc1ccc(Cl)c(Cl)c1` gave Mtb MenB inh -21, Polio RdRp inh 107, MbtI inh -6 and AID504770 -1.2.
Screening Nc1ncc(N=Nc2cc(C(=O)O)ccc2Cl)s1 returned Mtb MenB inh -362, Polio RdRp inh 94, MbtI inh 50 and AID504770 -0.35.
Screening O=C(O)C1Nc2c(I)cccc2C2C=CCC12 (centres undefined) returned Mtb MenB inh -17, Polio RdRp inh 93, MbtI inh 103* and AID504770 -0.7.
Cc1ccc(NC(=O)CSC(=N)N)cc1 was read as Mtb MenB inh 1, Polio RdRp inh 102, MbtI inh 12 and AID504770 -1.6.
CC(C)n1c(=O)c2oc3ccccc3c2n(Cc2ccccc2)c1=O was read as Mtb MenB inh -17, Polio RdRp inh 104, MbtI inh 2 and AID504770 -1.1.
For CCc1nnc2c3ccccc3nc(N3CCN(c4cccc(C)c4C)CC3)n12 the results were Mtb MenB inh -1, Polio RdRp inh 100, MbtI inh -27 and AID504770 0.35.
COc1ccc2c(c1)Cc1sc(NC(=O)c3ccccc3C)nc1-2 was read as Polio RdRp inh 83*.
For CC1=C(O)C(=O)C=C2C1=CC=C1[C@@]2(C)CC[C@@]2(C)[C@@H]3C[C@](C)(C(=O)O)CC[C@]3(C)CC[C@]12C the results were Mtb MenB inh 12, Polio RdRp inh 102, MbtI inh 103* and AID504770 0.7.
`O=c1oc2c(O)c(O)cc3c(=O)oc4c(O)c(O)cc1c4c23` gave Mtb MenB inh -5, Polio RdRp inh 83*, MbtI inh 26 and AID504770 0.1.
Nn1c(Cc2ccccc2)nc2sc3c(c2c1=O)CCCC3 was read as Mtb MenB inh -7, Polio RdRp inh 98, MbtI inh -3 and AID504770 0.5.
c1ccc(CSc2ncccn2)cc1 was read as Mtb MenB inh 0, Polio RdRp inh 102, MbtI inh 60* and AID504770 1.1.
CC(C)CNc1n[nH]c(=S)s1 was read as Mtb MenB inh -33, Polio RdRp inh 99, MbtI inh 96* and AID504770 -0.1.
For CC(=O)c1ccc(NC(=O)C2=CC(c3ccc(C)cc3)=NS(=O)(=O)N2C)cc1 the results were Polio RdRp inh 8.0*.
CCC(N)C12CC3CC(CC(C3)C1)C2 (centres undefined) was read as Mtb MenB inh 0, Polio RdRp inh 86* and AID504770 0.95.
For N#Cc1ccccc1COC(=O)c1nc(-c2ccccc2)n(-c2ccccc2)n1 the results were Mtb MenB inh -7, Polio RdRp inh 102, MbtI inh 4 and AID504770 -0.3.
Cc1ccc(NC(=S)Nc2cccc(C(F)(F)F)c2)cc1NS(C)(=O)=O was read as Mtb MenB inh -32, Polio RdRp inh 98, MbtI inh 7 and AID504770 1.5.
Screening O=C(O)c1cccnc1SC1CC(=O)N(c2ccc(Cl)cc2)C1=O (centres undefined) returned Mtb MenB inh -17, Polio RdRp inh 105, MbtI inh 66* and AID504770 0.1.
`CN1CCC(CN)CC1` gave Mtb MenB inh 10, Polio RdRp inh 101, MbtI inh -9 and AID504770 -0.95.
Screening Fc1ccccc1C=Nc1cccc2ccccc12 returned Mtb MenB inh -38, Polio RdRp inh 102, MbtI inh 112 and AID504770 -0.45.
`c1ccc(OCCSC2=NCCN2)cc1` gave Mtb MenB inh -37, Polio RdRp inh 101, MbtI inh 89* and AID504770 -1.4.
For O=C(Nc1ccc2nc(C3CC3)n(Cc3ccccc3)c(=O)c2c1)C1CC1 the results were Mtb MenB inh 33*, Polio RdRp inh 101, MbtI inh 10 and AID504770 -0.7.
Screening O=C1CCCCCN1Cc1n[nH]c(=S)o1 returned Mtb MenB inh -28, Polio RdRp inh 82*, MbtI inh 74* and AID504770 -0.5.
For CC(=O)N1CCN(c2ccc(N)cc2)CC1 the results were Mtb MenB inh 30*, Polio RdRp inh 103 and AID504770 1.9.
O=C(Nc1cc2c3c(c1)CC(=O)N3CCC2)c1ccccc1 was read as Mtb MenB inh -8, Polio RdRp inh 102, MbtI inh -7 and AID504770 0.2.
NC(=O)C1(N2CCCCC2)CCN(C(=O)Nc2ccccc2)CC1 was read as Mtb MenB inh -18, Polio RdRp inh 105, MbtI inh -1 and AID504770 -0.25.
`Cc1cc(N2CCOCC2)nc(SCc2cc3c(cc2Cl)OCO3)n1` gave Mtb MenB inh -13, Polio RdRp inh 99, MbtI inh 3 and AID504770 -0.95.
For CCOC(=O)c1ccc(NC(=S)NC(C)c2ccc3c(c2)OCCO3)cc1 (centres undefined) the results were Mtb MenB inh -23, Polio RdRp inh 54*, MbtI inh -1 and AID504770 0.6.
Clc1ccc(CSc2ncccn2)cc1 was read as Mtb MenB inh -1, Polio RdRp inh 103, MbtI inh 20 and AID504770 -0.8.
Screening O=C1c2ccccc2C(=O)N1CCN1CCN(c2ncc(C(F)(F)F)cc2Cl)CC1 returned Mtb MenB inh -21, MbtI inh 6 and AID504770 -0.25.
O=C(CC(c1ccc(Cl)cc1)S(=O)(=O)c1ccccc1)c1ccco1 (centres undefined) was read as Mtb MenB inh 13, Polio RdRp inh 102, MbtI inh 3 and AID504770 -1.
`Cc1ccc(C(=O)CC(c2ccco2)S(=O)(=O)c2ccccc2)cc1` (centres undefined) gave AID504770 1.
For CCN=C1NN=C(c2ccc(NC(=O)CC)cc2)CS1 the results were Mtb MenB inh -31, Polio RdRp inh 136, MbtI inh 41 and AID504770 -0.3.
Screening CN1/C(=C\C(=O)c2nc(S(C)(=O)=O)ncc2Cl)C(C)(C)c2ccccc21 returned Mtb MenB inh -203, Polio RdRp inh 125, MbtI inh -7 and AID504770 -1.
For CNc1ccc2cccc(O)c2n1 the results were Mtb MenB inh -11, Polio RdRp inh 102, MbtI inh -34 and AID504770 -3.3*.

High-throughput results (PubChem)
